# Test results published in PubChem BioAssay.
# Several values for one entry are separate records, joined by “and”; a condition that tells them apart may be missing. Equal entries are not always repeated. Activity calls are given as the source filed them. Unless noted, the rule behind the calls is not given here.
# Assays:
# [1] = system: XIP peptide (Xip251-270) binding; assay: small-molecule binders of XIP peptide, primary screen, biochemical, small-molecule microarray, fluorescence 635/667 nm, 0.1 µg/mL protein (AID 1182); conditions: fluorescent protein binding, 635 nm, higher = more signal, called active from +8 up or from −8 down
# XIP peptide (Xip251-270) = assay: small-molecule binders of XIP peptide, primary screen, biochemical, small-molecule microarray, fluorescence 635/667 nm, 0.5 µg/mL protein (AID 1183); conditions: small-molecule microarray binding, fluorescence 635 nm; higher = more signal
# [2] = Plasmodium falciparum growth inhibition, primary screen, strain 3D7, DAPI fluorescence, 100 nL (AID 1184);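 note: parasites grown inside human red blood cells in medium with human serum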; conditions: P. falciparum 3D7 growth, 3 d, higher = more signal
# [3] = target: Homeobox protein Hox-A13 (Mus musculus) (UniProt Q62424); assay: inhibitors of HoxA13-DNA binding, primary screen, biochemical, fluorescence polarization, labeled oligonucleotide (AID 1185); conditions: 15 min, higher = more signal, called active from +8 up or from −8 down
# [4] = inhibitors of hydroxyurea-induced Chk1 phosphorylation, primary screen, imaging, HeLa, phospho-Chk1 antibody, percent positive cells (AID 1186); conditions: hydroxyurea-induced phospho-Chk1 immunofluorescence imaging, higher = more signal
# [5] = inhibitors of hydroxyurea-induced Chk1 phosphorylation, primary screen, imaging, HeLa, phospho-Chk1 nuclear intensity (AID 1187); conditions: hydroxyurea-induced phospho-Chk1 immunofluorescence imaging, higher = more signal
# Chain of Homeobox protein Hox-A13 (Mus musculus) (Q62424 whole entry, looked up): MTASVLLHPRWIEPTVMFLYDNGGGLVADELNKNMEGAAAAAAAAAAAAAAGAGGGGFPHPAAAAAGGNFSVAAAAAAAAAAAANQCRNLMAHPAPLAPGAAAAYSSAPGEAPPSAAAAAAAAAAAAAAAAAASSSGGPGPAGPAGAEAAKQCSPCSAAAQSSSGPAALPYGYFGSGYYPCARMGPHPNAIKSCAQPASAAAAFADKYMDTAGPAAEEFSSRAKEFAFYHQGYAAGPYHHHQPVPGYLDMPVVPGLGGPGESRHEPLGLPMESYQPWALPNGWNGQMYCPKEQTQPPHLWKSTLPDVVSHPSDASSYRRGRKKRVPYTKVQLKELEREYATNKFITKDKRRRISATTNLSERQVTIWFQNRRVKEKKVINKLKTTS
Compound,composite z-score [1],composite z-score (XIP peptide (Xip251-270)),z-score [2],z-score [3],z-score [4],z-score [5]
CC(CO)N1C(=O)[C@@H]2C3C(=O)OCCC=C[C@H]3OC23C=CCN(c2ccc(Cl)cc2)C(=O)[C@@H]13 (some centres not stated),0.291 (inactive) and 0.137 (inactive),-0.784 and 0.213,-0.764 and -0.187,-3.34 (inactive) and -6.16 (inactive),0.537 (inactive) and -0.0281 (inactive),0.654 (inactive) and 0.0058 (inactive)
C=CCN(CCCCC)C(=O)C(c1cccs1)N(C(=O)/C=C\C(=O)O)c1c(Cl)cccc1CO (configuration not stated),-0.527 (inactive) and 0.809 (inactive),-1.88 and -0.229,0.114 and -0.445,-0.0384 (inactive) and -1.57 (inactive),0.79 (inactive) and 0.313 (inactive),0.728 (inactive) and 0.468 (inactive)
CC(CO)N1C(=O)[C@@H]2C3C(=O)OCCC=C[C@H]3OC23C=CCN(Cc2ccccc2)C(=O)[C@@H]13 (some centres not stated),-0.05 (inactive) and 0.127 (inactive),-0.4 and -0.181,-1.1 and -0.233,-5.29 (inactive) and -4.45 (inactive),-0.769 (inactive) and -0.0621 (inactive),-0.426 (inactive) and -0.217 (inactive)
C[N+](C)(C)CCCCNC(=O)[C@H]1C[C@H]2C(=O)N[C@@H](CCCC[N+](C)(C)C)C(=O)N2[C@H]1c1ccc(O)cc1,1.52 (inactive) and 1.25 (inactive),0.761 and 0.892,0.952 and -1.12,-0.497 (inactive) and 1.22 (inactive),0.487 (inactive) and -0.868 (inactive),0.605 (inactive) and -0.687 (inactive)
C[N+](C)(C)CCCCNC(=O)[C@H]1C[C@H]2C(=O)N[C@@H](CCCC[N+](C)(C)C)C(=O)N2[C@H]1c1cccc(OCCO)c1,1.64 (inactive) and 0.768 (inactive),0.921 and 0.684,0.211 and -0.244,-1.74 (inactive) and -2.51 (inactive),-0.885 (inactive) and -0.42 (inactive),-0.771 (inactive) and -0.16 (inactive)
CCOC(=O)c1ccc(NC(=O)O[C@H]2[C@H](OC(=O)Nc3ccccc3)[C@H](OC(=O)Nc3ccccc3)[C@@H](OC)O[C@@H]2CO)cc1,0.706 (inactive) and 1.24 (inactive),0.844 and 0.901,-2.51 and -2.22,-1.14 (inactive) and -4.8 (inactive),0.143 (inactive) and 0.494 (inactive),0.337 (inactive) and 0.629 (inactive)
C=CCN(CCCC)C(=O)C1N(CCCCCCO)C(=O)C2C(C(=O)O)C3C=CC21O3 (configuration not stated),-0.489 (inactive) and -0.198 (inactive),-0.838 and -0.558,1.51 and 1.68,-0.284 (inactive) and -0.72 (inactive),0.527 (inactive) and 1.03 (inactive),0.977 (inactive) and 1.09 (inactive)
CCOC(=O)C[C@H]1[C@H](OC(=O)c2ccccc2-c2ccccc2)[C@@H](NC(=O)Cc2ccc(OC)cc2)c2cc(OCCCO)ccc2N1C(=O)c1ccc2ccccc2n1,-0.432 (inactive) and 0.387 (inactive),-0.398 and 0.0791,-0.543 and -0.616,-1.67 (inactive) and -0.554 (inactive),-0.015 (inactive) and -0.308 (inactive),0.0414 (inactive) and -0.162 (inactive)
C=CCN(CCCCC)C(=O)C1N(CCOCCO)C(=O)C2C(C(=O)O)C3C=CC21O3 (configuration not stated),0.901 (inactive) and -0.15 (inactive),0.571 and -1.58,0.234 and 0.841,-1.09 (inactive) and -0.752 (inactive),0.0583 (inactive) and 0.485 (inactive),0.233 (inactive) and -0.0615 (inactive)
CC(CO)N1C(=O)[C@@H]2C3C(=O)OCCC=C[C@H]3OC23C=CCN(Cn2nnc4ccccc42)C(=O)[C@@H]13 (some centres not stated),0.287 (inactive) and 0.0057 (inactive),0.699 and 0.41,-0.0355 and 0.986,-3.43 (inactive) and -5.52 (inactive),0.787 (inactive) and 0.875 (inactive),0.336 (inactive) and 0.749 (inactive)
C=CCN(CCCC)C(=O)C(c1cccs1)N(C(=O)/C=C\C(=O)O)c1c(Cl)cccc1CO (configuration not stated),-1.2 (inactive) and -0.551 (inactive),-1.64 and 0.45,-0.486 and -0.375,0.477 (inactive) and -0.33 (inactive),0.0771 (inactive) and -0.132 (inactive),0.677 (inactive) and -0.0581 (inactive)
COC(=O)[C@@]1(Cc2ccc(OC)cc2)[C@H]2c3cc(C(=O)N(C)C)n(Cc4ccc(O)c(OC)c4)c3C[C@H]2CN1C(=O)c1ccccc1,0.371 (inactive) and 0.389 (inactive),0.594 and 0.642,-1.65 and -1.56,-5.37 (inactive) and -3.28 (inactive),0.402 (inactive) and -0.804 (inactive),0.504 (inactive) and -0.921 (inactive)
